Assay results as given in ChEMBL document CHEMBL4513216, “Probing the Open Global Health Chemical Diversity Library for Multistage-Active Starting Points for Next-Generation Antimalarials” (ACS Infect Dis, 2020).
Among all 69,000 compounds or so, about 8,600 (12%) showed an effect of 50% or more. The list comes from a sample in which strong results are over-represented; it also holds similar structures and randomly drawn compounds.

The compounds below were run on Plasmodium berghei (assay: Screen against P. berghei liver stage (PbLuc), transformed with Luciferase, at 10uM). Conditions: tested at 10 uM.
Assay type: functional, HepG2
`CS(=O)(=O)N1CCC2(CC1)CN(CC1CCOC1)c1ccccc12` (stereo unspecified) was tested, and the INHIBITION was 39.4%.
In the case of `COCCNC(=O)Cn1cc(OCc2ccccc2)c(=O)cc1CO`, the INHIBITION is reported as -8.66%.
Compound `CCn1nc(CC(C)C)cc1C(=O)N1CC[C@@H](O)C1` has an INHIBITION of 26.8%.
`CC1CN(C)CCN1C(=O)Nc1nc(-c2ccc[nH]2)cs1` (stereo unspecified) was tested, and the INHIBITION was 6.33%.
`O=C(c1cc[nH]n1)N1CCc2cc(Br)sc2C1` showed an INHIBITION of 24.2%.
Work on `CCOCCCNC(=O)C1(C)CCC(=O)N1c1ccccc1F` (stereo unspecified) yielded an INHIBITION of 37.4%.
`N#Cc1cccc(N2CCCC3(C2)CN(c2ncccn2)CCO3)n1` (stereo unspecified) was tested, and the INHIBITION was 42.3%.
`CC1CN(C)CCN1C(=O)c1ccn(-c2ccccc2Cl)n1` (stereo unspecified) was tested, and the INHIBITION was -25.6%.
`Cc1ccc(O)c(C(=O)N2CCCC(NC(=O)C(C)C)C2)c1` (stereo unspecified) gave an INHIBITION of 5.9%.
`Cc1nc2[nH]cnc(Nc3cc(C)n(C)n3)c-2n1` showed an INHIBITION of -6.42%.
Work on `CSc1ccc(C(CNC(=O)C2CC2)N2CCc3sccc3C2)cc1` (stereo unspecified) yielded an INHIBITION of 19.7%.
`COCc1nc(Cn2c(C)cc(C(F)(F)F)cc2=O)no1` gave an INHIBITION of 32.1%.
`Cc1cc(CN2C[C@@H]3COC[C@]3(CNC(=O)c3ccsc3)C2)no1` showed an INHIBITION of -2.25%.
In the case of `Cc1cccc(CN2CCC(c3nccn3CC(N)=O)CC2)n1`, the INHIBITION is reported as 58.3%.
Compound `Cc1ccc(-c2nnc(SCC(=O)O)n2-c2ccccc2)cc1` has an INHIBITION of 5.11%.
`Cc1cccc(CN2CC3(CCN(C(N)=O)CC3)OCC2=O)n1` showed an INHIBITION of 7.53%.
With `CCn1cnnc1C1CCN(C(=O)c2cc3c(s2)CCCC3)CC1` the INHIBITION was 13.3%.
Work on `CC(=O)N1CCC(c2cncc(N3CCCCCC3)n2)CC1` yielded an INHIBITION of 17.4%.
With `CCc1ccc2c(c1)C(CCNC(=O)Cc1cccc(F)c1)C(=O)N2` (stereo unspecified) the INHIBITION was 37.8%.
`NC(=O)c1ccc(C(=O)N2CCCCC2Cn2cccn2)s1` (stereo unspecified) showed an INHIBITION of 53.9%.
`CCS(=O)(=O)N1CCCC2(CCCN2Cc2cccc(Cl)c2)C1` (stereo unspecified) was tested, and the INHIBITION was -14.3%.
Work on `CN(C)CCn1c2c(ccc1=O)CC(NC(=O)c1cnccn1)CC2` (stereo unspecified) yielded an INHIBITION of 14.6%.
In the case of `Cc1occc1C(=O)NCC(=O)N(C)CCCOc1ccc(F)cc1`, the INHIBITION is reported as 26.7%.
For `CC(=O)NCCNC(=O)NCC1Cc2ccccc2O1` (stereo unspecified), the INHIBITION was 1.56%.
With `O=C(NCC1(O)COCCN(Cc2ccc(O)cc2)C1)c1cnccn1` (stereo unspecified) the INHIBITION was -42.9%.
In the case of `N#Cc1c(N)nc2c(c1C1CCOC1)CCc1cc(O)ccc1-2` (stereo unspecified), the INHIBITION is reported as -3.12%.
`Cc1cc(C(F)(F)F)nc(CCNC(C)Cn2cncn2)n1` (stereo unspecified) was tested, and the INHIBITION was 8.86%.
With `Cc1ncc(-c2ccncc2)c(C2CCN(C(=O)c3ccno3)CC2)n1` the INHIBITION was 24.05%.
Compound `Cn1nc(C2CCCN(Cc3ccc(F)c(F)c3)C2)c2nccnc21` (stereo unspecified) has an INHIBITION of 54.4%.
Compound `Cn1c(CN2CCOC(CCc3ccncn3)C2)nc2ccccc21` (stereo unspecified) has an INHIBITION of 38.8%.
Compound `CN(Cc1ccsc1)C(=O)Nc1ccc(N2CCCC2)nc1` has an INHIBITION of 15.3%.
`Cc1cccc(C(C)(C)NC(=O)CS(=O)(=O)CC(C)C)c1` was tested, and the INHIBITION was 64.5%.
Compound `COC1CCN(C(=O)CCn2cccn2)CC1` has an INHIBITION of -9.85%.
Compound `CNC(=O)[C@H]1C[C@@H]2CN(S(=O)(=O)c3cccc(F)c3)C[C@@H]2N1C` has an INHIBITION of -23.8%.
Work on `CCc1ccc(C2CC(=O)Nc3c2c(=O)n(C)c2ncnn32)cc1` (stereo unspecified) yielded an INHIBITION of 0.207%.
For `Fc1ccc(CNCCn2cccn2)c(Cl)c1`, the INHIBITION was 64.1%.
`CSc1ccccc1C(=O)NCCC(O)c1ccco1` (stereo unspecified) was tested, and the INHIBITION was 45.7%.
`c1ccc(NC[C@@H]2CCC[C@@H]3CN(c4ncccn4)C[C@@H]32)nc1` gave an INHIBITION of 48.4%.
`COc1ccccc1CC(=O)N1CC[C@H](O)[C@]2(CCCO2)C1` showed an INHIBITION of -12.2%.
In the case of `Cc1nc(C)c(C(=O)N2Cc3cc(F)ccc3CC2C)o1` (stereo unspecified), the INHIBITION is reported as -9.17%.
In the case of `CCC(C)(C)NC(=O)c1nnn(-c2cccc3c2CCN(C)C3)c1C`, the INHIBITION is reported as 36.3%.
`CCCn1cc(-c2ccnc(NC3CCc4ccccc4C3)n2)c(C)n1` (stereo unspecified) was tested, and the INHIBITION was 89.6%.
Work on `CC(C)c1ncncc1C(=O)NCCN1CCCCC1C` (stereo unspecified) yielded an INHIBITION of 36.9%.
`COCCN1CCC2(CC1)CN(C(=O)c1ccco1)CCO2` showed an INHIBITION of 51.9%.
In the case of `COc1ccc(NC(C)=O)c(N2CCN(C(C)=O)CC2)n1`, the INHIBITION is reported as 80.1%.
Work on `CC(C)n1cnnc1CN1CCC2(CCCN(C3CCCCC3)C2=O)C1` (stereo unspecified) yielded an INHIBITION of -64.1%.
For `Cc1cc(C(=O)N2C[C@@H]3CC[C@H]2CN(C(=O)c2ccncc2)C3)cs1`, the INHIBITION was 38%.
In the case of `Cc1cc(CSC2CCCN(c3cnn(C)c3)C2=O)no1` (stereo unspecified), the INHIBITION is reported as 30.5%.
`COc1ccc(CN(C)CC2(O)CCNC2)cc1` (stereo unspecified) gave an INHIBITION of 20.85%.
`COc1ccc(C[C@H]2CN(C(=O)c3cnoc3)CC[C@@H]2OC)cc1` gave an INHIBITION of -50.4%.
`Cc1cnc(C(=O)N2CCC3(CCN3Cc3ccc(F)cc3)C2)cn1` (stereo unspecified) gave an INHIBITION of 53.9%.
`CNc1snc(C)c1C(=O)N1CCCC(n2ccnc2)C1` (stereo unspecified) gave an INHIBITION of 33.8%.
`CC(C)c1nc2n(n1)CC(NCc1ncc(C(C)(C)C)o1)CC2` (stereo unspecified) was tested, and the INHIBITION was -33.9%.
`CN(C(=O)CNC(=O)CC(C)(C)C)C1CCN(c2ccccn2)CC1` showed an INHIBITION of -11.5%.
In the case of `CNc1cccc(C2CCCN(C(=O)c3ccn(C)n3)C2)n1` (stereo unspecified), the INHIBITION is reported as 26.3%.
`Cc1nccc(N[C@H]2CN(C(=O)CN3CCCC3=O)C[C@@H]2C(C)C)n1` gave an INHIBITION of 62.9%.
For `CCOc1ccc(C2SCC(=O)Nc3c2c(=O)[nH]n3C(C)C)cc1` (stereo unspecified), the INHIBITION was 44.9%.
Compound `CCN(CCO)C(=O)C1CCC(=O)N(CCc2cccc(F)c2)C1` (stereo unspecified) has an INHIBITION of 43.7%.
For `CCOCCN1CCN(CCc2ccc3c(c2)CCO3)CC1`, the INHIBITION was 67.6%.
Work on `CSCC1CCCN(c2ncnc3oc(C)nc23)C1` (stereo unspecified) yielded an INHIBITION of -0.532%.
Work on `CCc1cc(CNC(=O)N2CCC(Cc3cnn(C)c3)C2)on1` (stereo unspecified) yielded an INHIBITION of 3.1%.
`Cc1nn(C)c(C)c1C1CCCN1Cc1cccc(C(N)=O)c1` (stereo unspecified) gave an INHIBITION of 5.37%.
`CCn1nnc2c1C(COC)CN(C(=O)COc1ccccc1)C2` (stereo unspecified) gave an INHIBITION of -12.2%.
With `CCOCC(=O)N1CSCC1C(=O)N(C)Cc1ccco1` (stereo unspecified) the INHIBITION was 17.5%.
`CCN(CCO)Cc1ccc(Br)c2cccnc12` gave an INHIBITION of 7.07%.
With `Cc1nc(CN2C(=O)CCC23CCN(Cc2ccoc2)CC3)cs1` the INHIBITION was -30%.
Work on `CCNc1ncc(CN2C[C@@H]3CC[C@H]2CN(C(=O)C2CCC2)C3)cn1` yielded an INHIBITION of 60.4%.
In the case of `COCC1c2c(cnn2CC2CC2)CCN1Cc1ccc(OC)cc1` (stereo unspecified), the INHIBITION is reported as 53.1%.
`COCCOC(=O)N1CCN2C[C@@H](CO)[C@H](c3ccccc3)[C@H]2C1` was tested, and the INHIBITION was -8.8%.
`CC(=O)N1CCCN(C(C(=O)O)c2ccc(C)cc2C)CC1` (stereo unspecified) showed an INHIBITION of 41.3%.
In the case of `Cc1ccc2nc(CN3CCC(O)(CN4CCCC4)CC3)cc(O)c2c1`, the INHIBITION is reported as 69.3%.
With `Cc1nc(COC[C@]23COC[C@H]2CN(Cc2ccoc2)C3)cs1` the INHIBITION was -14%.
For `Cc1cccc(S(=O)(=O)N2CSCC2C(=O)NCC2CC2)c1` (stereo unspecified), the INHIBITION was -14.3%.
Work on `C=Cc1ccc(CN2CCCC3(CNC(=O)c4ccccc4O3)C2)cc1` (stereo unspecified) yielded an INHIBITION of 29.2%.
`Cn1cc(N2CC3(CCN(CC4CCC4)CC3)OCC2=O)cn1` was tested, and the INHIBITION was 42.5%.
With `CC(NCCn1cccn1)c1cc(F)ccc1F` (stereo unspecified) the INHIBITION was 53.8%.
